# Giardia FBPA inh – qHTS Assay for Inhibitors of Fructose-1,6-bisphosphate Aldolase from Giardia Lamblia; purified Giardia FBPA; 0.71% of 290,000 active; Potency, µM (top dose mostly 59.6 µM), actives largely listed as inhibitors; A8B2U2; further: nearly all actives have a fitted effect of over 55% in size
#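 40 nM FBPA preincubated 10 min at RT with compound (up to 57.5 uM final), then substrate plus GAPDH/TPI/NAD/arsenate coupling and diaphorase/resazurin added. Fluorescence read after 20 min at RT, 525/598 nm.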
# Tb PYK inh – qHTS of Trypanosoma Brucei Inhibitors; pyruvate kinase (Trypanosoma brucei), Q57TT1; TbPYK enzyme, Kinase-Glo Plus ATP luminescence, 45 min; Potency, µM (top dose mostly 76.8 µM), actives largely listed as inhibitors; 0.12% of 410,000 active; further: nearly all actives have a fitted effect of over 50% in size
#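 Glycolytic pyruvate kinase of T. brucei was incubated with substrate, test compound and 130 uM ADP for 45 minutes at room temperature. Luminescent Kinase-Glo Plus signal was measured after 10 minutes.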
# Shiga toxin inh – A qHTS for Small Molecule Inhibitors of Shiga Toxin; Vero cells, Shiga toxin protein synthesis inhibition reporter; inhibition, % at 38.7 µM; 9.2% of 290,000 active; in the data active means inhibition mostly above about 28%, no sharp cut-off; inactive means mostly below about 43%
# Cycloheximide cs – Cycloheximide Counterscreen for Small Molecule Inhibitors of Shiga Toxin | max response, % | AID 2314, 2010 | 12% of 300,000 active | cell reporter, cycloheximide protein synthesis inhibition counterscreen; in the data active means max response mostly above about 13%, no sharp cut-off; inactive means mostly below about 14%; further: read at 38.3 µM for the half of the compounds with a filed dose
# LmPK inhibitor – qHTS Assay for Inhibitors of Leishmania Mexicana Pyruvate Kinase (LmPK); AID 1721, 2009; Potency, µM (doses to about 57.5 µM), actives largely listed as inhibitors; purified LmPK, Kinase-Glo ATP luminescence, 1 h; 0.37% of 290,000 active; Q27686
# Target sequence (Q27686 whole entry, looked up): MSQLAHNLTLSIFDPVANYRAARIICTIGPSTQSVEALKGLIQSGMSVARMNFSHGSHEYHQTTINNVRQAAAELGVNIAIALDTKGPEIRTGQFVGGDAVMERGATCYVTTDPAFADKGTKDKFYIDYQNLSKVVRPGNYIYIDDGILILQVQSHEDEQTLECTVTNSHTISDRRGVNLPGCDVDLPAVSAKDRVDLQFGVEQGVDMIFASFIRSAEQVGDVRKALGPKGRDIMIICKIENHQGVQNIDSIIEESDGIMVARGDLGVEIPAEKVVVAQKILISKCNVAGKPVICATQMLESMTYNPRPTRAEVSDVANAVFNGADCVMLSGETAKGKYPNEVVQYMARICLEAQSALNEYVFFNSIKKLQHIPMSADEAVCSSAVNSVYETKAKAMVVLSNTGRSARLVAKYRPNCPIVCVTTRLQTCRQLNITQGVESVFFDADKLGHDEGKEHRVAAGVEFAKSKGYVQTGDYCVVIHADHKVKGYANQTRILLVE
#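 Kinase-Glo luminescence read after 1 h RT reaction of 0.1 nM LmPK with 0.5 mM PEP and 0.1 mM ADP. Activity scaled between uninhibited and enzyme-free controls.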
# RE007 growth inh – qHTS Assay for Inhibitors of the HIV-1 protein Vpr; S. pombe RE007 Vpr strain, BacTiter-Glo ATP luminescence, 24 h; Potency, µM (series often up to 92.2 µM), hits mostly inhibitors; 0.21% of 360,000 active; active means well fitted falling curve with a large enough effect; inconclusive means small, poorly fitted or top-dose-only effect; inactive means no such curve, though single readings can be large or run the other way; further: nearly all actives have a fitted effect of over 50% in size
#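 Fission yeast RE007 carrying one integrated HIV-1 vpr copy, seeded at OD 0.01 in PMG+AL medium with 23 nL pinned compound. Grown 24 h at 30 degrees; viability read by BacTiter-Glo luminescence after 5 min.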
# Numbers stand for hits; – = inactive; ? = inconclusive; · = no result shown; [ ] = another dose, or the depositor's remark. This is one part of a sample in which hits are shown more often than they occur. Unless noted, the call rests on the fitted dose curve; in most records, active means well fitted curve in the direction sought with a large enough effect; inconclusive means small, poorly fitted or top-dose-only effect, or another doubt; inactive means no such curve, though single readings can be large; an effect the other way counts as inactive or inconclusive.
SMILES,Giardia FBPA inh,Tb PYK inh,Shiga toxin inh,Cycloheximide cs,LmPK inhibitor,RE007 growth inh
O=C(NCc1cccnc1)c1noc2c1CCCC2,–,–,–,–,–,?
COc1ccc(-c2onc(C)c2C)cc1S(=O)(=O)N1CCN(c2cc(C)ccc2C)CC1,·,–,·,·,·,·
COc1ccccc1NC(=S)NNC(=O)c1ccc(Cl)cc1Cl,?,–,51,31,–,–
COc1ccc2oc(C(=O)NN3C(C)CCCC3C)c(C)c2c1 (stereo unspecified),–,–,–,–,–,–
O=C(NCc1ccccn1)Nc1cccc(NC(=O)NCc2ccccn2)c1,–,–,–,–,–,–
CC(C)(C)C(=O)Nc1ccc(/C=C/C(=O)c2ccco2)cc1,–,–,·,25,–,–
C[C@H](N)C(=O)N[C@@H](Cc1ccc(F)cc1)C(=O)N[C@@H](CCCN=C(N)N)C(=O)N[C@@H](CC1CCCCC1)C(=O)N[C@@H](CCCCN=C(N)N)C(=O)N[C@@H](Cc1ccc(O)cc1)C(N)=O,–,·,–,–,·,·
CN1N=C(C(C)(C)C)CSC1=Nc1ccc(F)cc1,–,–,–,19,–,–
COc1cc(C(=O)NCCOc2ccccc2C)c(Br)c(OC)c1OC,–,–,–,–,–,–
CNC1=C(N(C(C)=O)c2ccc(Br)cc2)C(=O)c2ccccc2C1=O,?,–,–,–,–,?
Clc1ccc2nc(-c3ccc(Br)o3)c(Nc3ccc4c(c3)OCCO4)n2c1,·,–,·,·,·,·
O=C(CN1CCC(n2nnc3cc(C(F)(F)F)ccc32)CC1)Nc1ccc2c(c1)OCCO2,–,–,–,46,–,?
Cc1ccc(S(=O)(=O)N(CC(=O)Nc2cccc(C(F)(F)F)c2)C(=O)N2CCN(C)CC2)cc1,·,–,·,·,·,–
CSc1ncnc2c1cnn2-c1ccc(C)cc1C,–,–,140,35,–[11.5 µM],–
O=C1CC/C=C\C[C@@H](CC(=O)N(CCO)Cc2ccccc2)C(=O)N[C@H](Cc2c[nH]c3ccccc23)CO1,·,–,·,·,·,–
Cc1ccccc1-c1csc(N)n1,·,–,·,·,·,–
Cc1cccc2cc3c(nc12)-c1ccccc1C3=O,–,–,42.6,17.3,–,–
COc1cccc(C=Nc2ccccc2C(=O)Nc2ccccc2)c1O,?,–,77,55,–,–
O=C(Nc1cccc(Br)c1)c1cccc(OC(=S)N2CCOCC2)c1,·,–,44,41,–,–
Cc1ccc2nc(-c3cc(-c4ccccc4)no3)cn2c1,–,–,114,49,–,–
C=CC1=C2C=C(C3CC3)N(Cc3ccc4c(c3)OCO4)C=C2C(=O)C(C)(OC(=O)c2ccco2)C1=O (stereo unspecified),–[12.9 µM],·,·,·,–[11.5 µM],·
CC(/C=C/c1ccc(N(C)C)cc1)=N\N=C1\NC(=O)CC(C(=O)Nc2ccccc2)S1 (stereo unspecified),–,–,63,49,–,–
Cc1ccc(SCCC(=O)Nc2nccs2)cc1,–,–,–,–,–[11.5 µM],–
CC(C)(C)c1ccc(-c2noc(-c3ccc4c(c3)CCO4)n2)cc1,–,–,34.6,21.4,–,–
O=C(c1ccccc1F)N1CCCc2ccccc21,–,–,55,29,–,–
SMILES,Giardia FBPA inh,Tb PYK inh,Shiga toxin inh,Cycloheximide cs,LmPK inhibitor,RE007 growth inh
CCN(CC)c1ccc2cc(-c3nc4ccccc4n3C)c(=O)oc2c1,–,–,80,37,–,–
COc1ccc(OCc2cnc(Cl)s2)cc1,–,–,60,29,–,–
FCCCOc1ccc(-c2nccc(-c3ccccn3)n2)cc1,–,–,35,20,–,?
CCOC(=O)c1cc(C(=O)Nc2ccc(C)c(F)c2)nn1C,–,–,62,44,–,–
CC[C@@H]1OC(=O)C[C@H](O)[C@@H](C)[C@@H](O[C@H]2O[C@@H](C)[C@H](O[C@@H]3C[C@](C)(O)[C@H](O)[C@@H](C)O3)[C@@H](N(C)C)[C@@H]2O)[C@@H](C=O)C[C@@H](C)C(=O)/C=C/C(C)=C[C@@H]1CO[C@H]1O[C@@H](C)[C@H](O)[C@H](OC)[C@@H]1OC,·,–,·,·,·,·
Cc1nc(NC(=O)c2ccc(Cl)cc2)sc1-c1csc(Nc2cccc(F)c2)n1,–,·,–,23.8,–,·
Cc1ccc(N2CS(=O)(=O)/C(=C/N(C)C)C2=O)cc1,–,–,77.3,37.8,–,–
CCCOc1ccc(CNC(=O)CN2C(=O)c3cccnc3Oc3ccc(C)cc32)cc1,·,–[15.4 µM],·,·,·,·
Cc1ccc(NC(=O)CCCn2c(=O)c3cccn3c3cccnc32)cc1C,·,–,·,·,·,·
CC(=O)Nc1cccc(NC(=O)c2ccc(C(=O)Nc3cccc(NC(C)=O)c3)nc2)c1,–,–,–,–,–,–

# Screens: PubChem BioAssay, National Center for Advancing Translational Sciences (NCATS)
